Here are results for 15 compounds from PubChem BioAssay (EPA / NIEHS).

Records with an inconclusive call do not appear. Calls of active or inactive are those of the source. How the source made its calls: active means hit-call score of the fitted dose curve at least 0.9, where 1 is the maximum; inconclusive means response in the unintended direction; inactive means score below 0.9.

What is called AC50 is the midpoint of the concentration-response curve, whichever way the signal moves.

Assay [1] has as its target rat Catechol-O-Methyl Transferase (COMT), Comt (gene 24267) (UniProt P22734). As to the kind of experiment: NVS_ENZ_rCOMT: NovaScreen (NVS) Enzymatic Assay for rat Catechol-O-Methyl Transferase (COMT) (AID 2283235). In outline: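 Rat dorsal striatum extract served as COMT source; product quantified by HPLC/spectrophotometry, read at 0 h after dosing. Primary single-concentration screen at 25 uM, followed by concentration series to a 50 uM maximum.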

In assay [2] the target is human Sirtuin 2 (SIRT2), SIRT2 (gene 22933) (UniProt Q8IXJ6). As to the kind of experiment: NVS_ENZ_hSIRT2: NovaScreen (NVS) Enzymatic Assay for human Sirtuin 2 (SIRT2) (AID 2283217). Put shortly: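 Single-point duplicate screen at 25 uM, then concentration-response (max 50 uM) for chemicals passing threshold. Enzyme activity of recombinant human SIRT2 measured after 1 hr by fluorescence with mobility-shift separation of product; DMSO baseline.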

For assay [3], the target named is human Sirtuin 1 (SIRT1), SIRT1 (gene 23411) (UniProt Q96EB6). As to the kind of experiment: NVS_ENZ_hSIRT1: NovaScreen (NVS) Enzymatic Assay for human Sirtuin 1 (SIRT1) (AID 2283219). Put shortly:
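Cell-free recombinant SIRT1 with a fluorescent substrate; substrate and product separated by electrophoretic mobility shift and read by fluorescence intensity, 1 h after dosing. Primary screen at 25 uM in duplicate; hits re-run in concentration-response up to 50 uM, relative to DMSO.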

In assay [4] the target is human Sirtuin 3 (SIRT3), SIRT3 (gene 23410) (UniProt Q9NTG7). As to the kind of experiment: NVS_ENZ_hSIRT3: NovaScreen (NVS) Enzymatic Assay for human Sirtuin 3 (SIRT3) (AID 2283222). Put shortly: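 Cell-free enzyme assay with recombinant protein and fluorescent substrate, product separated by electrophoretic mobility shift; read 1 hour after dosing. Screened in duplicate at 25 uM, then singleton concentration-response up to 50 uM; loss of signal versus DMSO.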
human Sirtuin 3 (SIRT3), SIRT3 (gene 23410), sequence (Q9NTG7 whole entry, looked up): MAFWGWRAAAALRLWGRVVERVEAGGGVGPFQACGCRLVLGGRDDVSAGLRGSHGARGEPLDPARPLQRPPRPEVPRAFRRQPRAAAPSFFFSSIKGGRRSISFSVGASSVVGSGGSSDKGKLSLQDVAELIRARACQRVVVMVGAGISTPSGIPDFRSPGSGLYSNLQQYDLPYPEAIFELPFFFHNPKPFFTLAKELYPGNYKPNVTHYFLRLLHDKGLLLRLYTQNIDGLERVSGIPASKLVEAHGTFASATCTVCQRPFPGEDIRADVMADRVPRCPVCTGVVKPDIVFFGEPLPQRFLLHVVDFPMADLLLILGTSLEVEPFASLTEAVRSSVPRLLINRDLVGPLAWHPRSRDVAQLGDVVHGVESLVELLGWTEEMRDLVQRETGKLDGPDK

Assay [5] has as its target human Tyrosine Protein Kinase Receptor Tie-2 (Tie2), TEK (gene 7010) (UniProt Q02763). As to the kind of experiment: NVS_ENZ_hTie2: NovaScreen (NVS) Enzymatic Assay for human Tyrosine Protein Kinase Receptor Tie-2 (Tie2) (AID 2283225). Put shortly: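 Substrate and product were separated by mobility shift and detected by fluorescence after a 1-hour reaction with recombinant Tie2. Chemicals passing a 25 uM single-point screen were titrated to a maximum of 50 uM. Results were normalized to DMSO baseline.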

Assay [6] has as its target sheep Cyclooxygenase-1 (Cox1), PTGS1 (gene 443551) (UniProt P05979). The assay can be described thus: NVS_ENZ_oCOX1: NovaScreen (NVS) Enzymatic Assay for sheep Cyclooxygenase-1 (Cox1) (AID 2283239).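 Further: actives reduce cyclooxygenase activity so potencies are for inhibitors.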 In outline: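 COX1 from ovine seminal vesicles, activity read colorimetrically about 0.66 h after dosing. Primary screen in duplicate at 25 uM; actives retested in concentration series; loss of signal fitted versus DMSO.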

The test system of assay [7] is rat Monoamine Oxidase, MAO-A, Peripheral (MAOAP), gene 29253. As to the kind of experiment: NVS_ENZ_rMAOAP: NovaScreen (NVS) Enzymatic Assay for rat Monoamine Oxidase, MAO-A, Peripheral (MAOAP) (AID 2283237). Put shortly:
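Scintillation counting tracked MAO-A activity in a cell-free rat liver mitochondrial membrane prep, read 1.17 hours after compound addition. Single-point duplicate testing at 25 uM preceded concentration-response follow-up; activity was fitted relative to DMSO.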

The target in assay [8] is rat Monoamine Oxidase, MAO-B, Central (MAOBC), Maob (gene 25750) (UniProt P19643). The assay can be described thus: NVS_ENZ_rMAOBC: NovaScreen (NVS) Enzymatic Assay for rat Monoamine Oxidase, MAO-B, Central (MAOBC) (AID 2283238). Put shortly:
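Actives from a duplicate 25 uM screen went on to singleton concentration-response with a 50 uM maximum. Enzyme source was rat brain tissue MAO-B, assayed cell-free. Radiolabelled product was counted by scintillation 1.17 h post-dose, with signal loss relative to DMSO.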

Assay [9] concerns the target rat Monoamine Oxidase, MAO-B, Peripheral (MAOBP), Maob (gene 25750) (UniProt P19643). As to the kind of experiment: NVS_ENZ_rMAOBP: NovaScreen (NVS) Enzymatic Assay for rat Monoamine Oxidase, MAO-B, Peripheral (MAOBP) (AID 2283242).
Assay [10] has as its target human SRC Proto-Oncogene, Non-receptor Tyrosine Kinase (SRC), SRC (gene 6714) (UniProt P12931). The assay can be described thus: NVS_ENZ_hSRC: NovaScreen (NVS) Enzymatic Assay for human SRC Proto-Oncogene, Non-receptor Tyrosine Kinase (SRC) (AID 2283223). In outline: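 Compounds passing 30% inhibition at 25 uM (duplicate) were titrated to a top concentration of 50 uM. Enzyme activity read by fluorescence with mobility-shift substrate/product separation after 1 h; DMSO baseline.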

Assay [11] deals with human Tropomyosin Receptor Kinase A (TRKA), NTRK1 (gene 4914) (UniProt P04629). The assay can be described thus: NVS_ENZ_hTrkA: NovaScreen (NVS) Enzymatic Assay for human Tropomyosin Receptor Kinase A (TRKA) (AID 2283224). Put shortly: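 Compounds were screened at 25 uM in duplicate, then concentration series to a 50 uM top for those meeting threshold (e.g. 30% inhibition). Enzyme was recombinant human TrkA, incubated 1 h. Product formation was quantified by fluorescence after mobility-shift separation.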
human Tropomyosin Receptor Kinase A (TRKA), NTRK1 (gene 4914), sequence (P04629 whole entry, looked up): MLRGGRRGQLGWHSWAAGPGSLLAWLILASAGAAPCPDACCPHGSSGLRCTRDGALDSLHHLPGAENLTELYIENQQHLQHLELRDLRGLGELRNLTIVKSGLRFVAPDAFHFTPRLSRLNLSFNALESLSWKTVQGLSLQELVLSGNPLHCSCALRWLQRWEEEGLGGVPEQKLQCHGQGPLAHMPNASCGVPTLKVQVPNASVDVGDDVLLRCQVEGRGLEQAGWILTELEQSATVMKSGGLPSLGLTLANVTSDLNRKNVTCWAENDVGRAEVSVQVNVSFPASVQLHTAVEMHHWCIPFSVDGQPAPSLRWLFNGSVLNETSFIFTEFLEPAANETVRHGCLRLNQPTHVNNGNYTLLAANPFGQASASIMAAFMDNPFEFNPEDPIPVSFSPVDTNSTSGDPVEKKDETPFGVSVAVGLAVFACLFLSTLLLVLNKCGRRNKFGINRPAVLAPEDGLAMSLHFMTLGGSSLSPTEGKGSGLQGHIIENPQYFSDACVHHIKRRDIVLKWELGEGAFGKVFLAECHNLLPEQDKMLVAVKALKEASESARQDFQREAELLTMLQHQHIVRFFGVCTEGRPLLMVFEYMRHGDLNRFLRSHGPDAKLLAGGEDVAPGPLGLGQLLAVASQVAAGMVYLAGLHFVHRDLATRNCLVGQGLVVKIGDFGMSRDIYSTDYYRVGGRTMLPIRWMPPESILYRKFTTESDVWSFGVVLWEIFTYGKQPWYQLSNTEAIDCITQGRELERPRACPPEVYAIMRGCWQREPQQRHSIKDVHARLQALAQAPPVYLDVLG

In assay [12] the target is human Vascular Endothelial Growth Factor Receptor 3 (VEGFR3), FLT4 (gene 2324) (UniProt P35916). As to the kind of experiment: NVS_ENZ_hVEGFR3: NovaScreen (NVS) Enzymatic Assay for human Vascular Endothelial Growth Factor Receptor 3 (VEGFR3) (AID 2283229). Put shortly:
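Chemicals first run in duplicate at 25 uM, with actives re-tested in concentration series to a top of 50 uM. Recombinant VEGFR3 activity measured after 1 h via fluorescence with mobility-shift product separation; inhibition fitted relative to DMSO.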

For assay [13], the target named is human Vascular Endothelial Growth Factor Receptor 2 (VEGFR2), KDR (gene 3791) (UniProt P35968). As to the kind of experiment: NVS_ENZ_hVEGFR2: NovaScreen (NVS) Enzymatic Assay for human Vascular Endothelial Growth Factor Receptor 2 (VEGFR2) (AID 2283230). Put shortly: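 Cell-free recombinant VEGFR2 kinase, fluorescent substrate with electrophoretic mobility-shift separation; read 1 h after dosing. Screened at 25 uM in duplicate, hits to concentration-response up to 50 uM; loss-of-signal versus DMSO.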
human Vascular Endothelial Growth Factor Receptor 2 (VEGFR2), KDR (gene 3791), sequence (P35968 whole entry, looked up): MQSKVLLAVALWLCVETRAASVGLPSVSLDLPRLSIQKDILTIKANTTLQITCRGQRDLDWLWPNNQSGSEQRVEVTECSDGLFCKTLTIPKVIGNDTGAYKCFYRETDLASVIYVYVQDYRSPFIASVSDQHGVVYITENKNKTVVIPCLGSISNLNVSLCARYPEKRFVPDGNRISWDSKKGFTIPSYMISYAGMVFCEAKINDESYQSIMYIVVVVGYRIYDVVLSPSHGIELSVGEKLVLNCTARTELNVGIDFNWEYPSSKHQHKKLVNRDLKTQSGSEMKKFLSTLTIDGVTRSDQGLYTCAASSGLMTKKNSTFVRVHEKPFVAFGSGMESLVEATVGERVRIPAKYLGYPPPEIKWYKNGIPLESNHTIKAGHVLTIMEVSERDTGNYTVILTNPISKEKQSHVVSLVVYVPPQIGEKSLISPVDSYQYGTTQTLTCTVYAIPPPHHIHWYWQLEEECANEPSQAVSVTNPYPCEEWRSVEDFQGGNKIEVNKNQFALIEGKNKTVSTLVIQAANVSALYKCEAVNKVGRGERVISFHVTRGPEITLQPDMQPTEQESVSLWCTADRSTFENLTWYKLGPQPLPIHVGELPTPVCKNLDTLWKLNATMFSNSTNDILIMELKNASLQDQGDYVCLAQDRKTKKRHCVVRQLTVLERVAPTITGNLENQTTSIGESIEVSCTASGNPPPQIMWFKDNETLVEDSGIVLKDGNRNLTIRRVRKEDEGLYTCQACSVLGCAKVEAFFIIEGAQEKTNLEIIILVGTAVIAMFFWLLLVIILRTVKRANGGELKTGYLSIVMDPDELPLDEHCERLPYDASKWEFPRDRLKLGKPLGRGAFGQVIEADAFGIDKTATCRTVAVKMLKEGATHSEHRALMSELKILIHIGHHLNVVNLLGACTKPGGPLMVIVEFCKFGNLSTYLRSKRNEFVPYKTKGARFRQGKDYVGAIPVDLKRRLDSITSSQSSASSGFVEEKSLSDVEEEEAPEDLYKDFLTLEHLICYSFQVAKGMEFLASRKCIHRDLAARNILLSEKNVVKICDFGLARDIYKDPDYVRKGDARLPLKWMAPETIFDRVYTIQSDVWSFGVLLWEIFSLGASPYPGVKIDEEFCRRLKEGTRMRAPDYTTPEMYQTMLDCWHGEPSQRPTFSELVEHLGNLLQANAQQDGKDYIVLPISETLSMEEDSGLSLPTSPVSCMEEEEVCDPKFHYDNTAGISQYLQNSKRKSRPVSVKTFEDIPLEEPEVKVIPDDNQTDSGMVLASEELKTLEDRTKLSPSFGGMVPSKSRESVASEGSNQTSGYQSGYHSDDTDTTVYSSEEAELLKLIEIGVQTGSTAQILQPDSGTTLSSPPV

Assay [14] deals with sheep Cyclooxygenase-2 (Cox2), PTGS2 (gene 443460) (UniProt P79208). As to the kind of experiment: NVS_ENZ_oCOX2: NovaScreen (NVS) Enzymatic Assay for sheep Cyclooxygenase-2 (Cox2) (AID 2283231). Put shortly:
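Enzyme from ovine placenta, cell-free; colorimetric absorbance read 0.66 hour after dosing, loss of signal vs DMSO. Screened in duplicate at 25 uM, then concentration-response up to 50 uM.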

The target of assay [15] is rat Adenylate Cyclase, Forskolin Stimulated, Adcy5 (gene 64532) (UniProt Q04400). As to the kind of experiment: NVS_ENZ_rACFSKBinding: NovaScreen (NVS) Enzymatic Assay for rat Adenylate Cyclase, Forskolin Stimulated (AID 2283232). Put shortly: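 Chemicals were first tested at 25 uM in duplicate, then hits run as concentration series with top concentration 50 uM. Enzyme source was rat forebrain membranes; radiometric filter read-out after 1 h, referenced to DMSO.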

Assay [16] deals with human Vascular Endothelial Growth Factor Receptor 1 (VEGFR1), FLT1 (gene 2321) (UniProt P17948). The assay can be described thus: NVS_ENZ_hVEGFR1: NovaScreen (NVS) Enzymatic Assay for human Vascular Endothelial Growth Factor Receptor 1 (VEGFR1) (AID 2283226). In outline: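 Kinase activity of recombinant human VEGFR1 was read by fluorescence after electrophoretic separation of product from substrate, 1 h post-dosing; initial duplicate single-point testing at 25 uM, followed by concentration-series follow-up, with DMSO as baseline.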

human Vascular Endothelial Growth Factor Receptor 3 (VEGFR3), FLT4 (gene 2324), sequence (P35916 whole entry, looked up): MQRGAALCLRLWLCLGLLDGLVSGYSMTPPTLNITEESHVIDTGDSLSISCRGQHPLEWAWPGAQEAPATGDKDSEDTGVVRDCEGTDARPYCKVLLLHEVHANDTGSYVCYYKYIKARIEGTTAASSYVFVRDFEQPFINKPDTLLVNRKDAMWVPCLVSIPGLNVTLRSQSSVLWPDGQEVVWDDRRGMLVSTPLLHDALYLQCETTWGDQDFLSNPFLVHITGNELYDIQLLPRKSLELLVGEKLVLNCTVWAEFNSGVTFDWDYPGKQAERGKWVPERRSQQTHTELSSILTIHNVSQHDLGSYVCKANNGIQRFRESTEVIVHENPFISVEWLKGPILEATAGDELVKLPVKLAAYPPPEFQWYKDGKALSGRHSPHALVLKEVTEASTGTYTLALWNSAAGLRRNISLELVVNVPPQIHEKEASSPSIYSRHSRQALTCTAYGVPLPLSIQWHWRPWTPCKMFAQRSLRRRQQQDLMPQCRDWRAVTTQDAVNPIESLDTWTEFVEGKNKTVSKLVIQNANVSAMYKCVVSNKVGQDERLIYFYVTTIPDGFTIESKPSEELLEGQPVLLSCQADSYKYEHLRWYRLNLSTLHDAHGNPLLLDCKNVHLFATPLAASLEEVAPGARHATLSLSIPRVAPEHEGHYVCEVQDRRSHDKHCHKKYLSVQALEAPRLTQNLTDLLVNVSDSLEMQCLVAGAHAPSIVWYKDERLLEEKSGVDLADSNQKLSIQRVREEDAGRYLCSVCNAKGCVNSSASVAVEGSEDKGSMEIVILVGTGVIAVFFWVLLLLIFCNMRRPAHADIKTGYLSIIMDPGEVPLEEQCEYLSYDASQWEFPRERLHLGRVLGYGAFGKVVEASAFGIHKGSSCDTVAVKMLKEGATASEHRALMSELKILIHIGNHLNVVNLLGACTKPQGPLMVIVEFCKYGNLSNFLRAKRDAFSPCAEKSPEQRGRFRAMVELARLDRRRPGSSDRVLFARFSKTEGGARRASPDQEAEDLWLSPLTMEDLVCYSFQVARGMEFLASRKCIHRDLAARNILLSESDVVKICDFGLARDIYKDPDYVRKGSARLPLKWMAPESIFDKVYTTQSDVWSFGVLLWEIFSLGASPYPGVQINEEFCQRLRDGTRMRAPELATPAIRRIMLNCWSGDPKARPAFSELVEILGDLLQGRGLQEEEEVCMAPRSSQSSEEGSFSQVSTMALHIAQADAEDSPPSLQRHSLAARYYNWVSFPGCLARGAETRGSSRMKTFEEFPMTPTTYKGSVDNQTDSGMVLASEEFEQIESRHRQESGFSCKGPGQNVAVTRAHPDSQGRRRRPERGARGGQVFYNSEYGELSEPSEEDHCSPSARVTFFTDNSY
rat Monoamine Oxidase, MAO-B, Central (MAOBC), Maob (gene 25750), sequence (P19643 whole entry, looked up): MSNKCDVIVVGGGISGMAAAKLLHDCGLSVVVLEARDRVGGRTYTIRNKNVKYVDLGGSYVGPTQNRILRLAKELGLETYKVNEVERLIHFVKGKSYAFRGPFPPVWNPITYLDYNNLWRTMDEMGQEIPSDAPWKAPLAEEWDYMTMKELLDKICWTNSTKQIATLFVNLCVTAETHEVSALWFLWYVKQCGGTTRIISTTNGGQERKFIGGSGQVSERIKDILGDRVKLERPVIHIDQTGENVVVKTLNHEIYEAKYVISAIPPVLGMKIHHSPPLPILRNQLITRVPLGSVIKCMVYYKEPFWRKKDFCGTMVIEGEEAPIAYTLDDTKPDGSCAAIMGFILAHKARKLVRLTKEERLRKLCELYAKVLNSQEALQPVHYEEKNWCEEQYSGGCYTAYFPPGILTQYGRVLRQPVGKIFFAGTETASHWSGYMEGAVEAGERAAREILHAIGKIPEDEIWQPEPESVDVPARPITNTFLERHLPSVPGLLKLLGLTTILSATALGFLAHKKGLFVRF
rat Monoamine Oxidase, MAO-B, Peripheral (MAOBP), Maob (gene 25750), sequence (P19643 whole entry, looked up): as above
sheep Cyclooxygenase-1 (Cox1), PTGS1 (gene 443551), sequence (P05979 whole entry, looked up): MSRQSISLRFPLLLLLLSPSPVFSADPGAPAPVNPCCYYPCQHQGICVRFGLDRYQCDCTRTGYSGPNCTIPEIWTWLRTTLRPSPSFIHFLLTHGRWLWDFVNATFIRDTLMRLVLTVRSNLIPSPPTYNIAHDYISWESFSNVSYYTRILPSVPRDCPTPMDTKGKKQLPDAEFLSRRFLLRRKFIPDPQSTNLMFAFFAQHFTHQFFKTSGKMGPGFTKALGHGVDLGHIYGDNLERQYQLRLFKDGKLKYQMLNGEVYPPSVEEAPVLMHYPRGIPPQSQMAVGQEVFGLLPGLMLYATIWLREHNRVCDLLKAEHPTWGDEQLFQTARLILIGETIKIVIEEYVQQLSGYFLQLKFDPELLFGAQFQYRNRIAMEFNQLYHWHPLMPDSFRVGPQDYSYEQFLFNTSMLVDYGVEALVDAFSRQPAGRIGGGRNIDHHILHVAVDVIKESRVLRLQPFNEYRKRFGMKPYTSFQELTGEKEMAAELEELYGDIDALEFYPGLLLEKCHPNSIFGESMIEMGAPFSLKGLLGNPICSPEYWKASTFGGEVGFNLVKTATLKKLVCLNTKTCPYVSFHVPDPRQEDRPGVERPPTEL

Consider `Cc1ccccc1CO[C@@H]1C[C@@]2(C(C)C)CC[C@]1(C)O2`, for which, in assay [1], the outcome was inactive.
With `Oc1ccc(C(c2ccc(O)cc2)(C(F)(F)F)C(F)(F)F)cc1`, the AC50 was 25 µM (active) in assay [2], 38.7 µM (active) in [3], 42.9 µM (active) in assay [4] and 36.3 µM (active) in assay [5].
Consider `CCCCCCCCCc1ccc(O)cc1`, for which the compound was classed as inactive in assay [6].
On to `Cc1cc(O)ccc1Cl`, for which the values for the AC50 in assay [7], in assay [8] and in [9] were 19.1 µM (active), 13.6 µM (active) and 25 µM (active), respectively.
As to `CCSC(=O)N(CC)C1CCCCC1`, the AC50 in assay [9] was 32.8 µM (active).
On to `CC1=C2C[C@H]3[C@@H](CC=C4C[C@@H](O)CC[C@@]43C)[C@@H]2CC[C@]12O[C@@H]1C[C@H](C)CN[C@H]1[C@H]2C`, for which the outcome in assay [10], in [11], in [5], in [12], in assay [13] and in assay [9] was inactive.
As for `N#Cc1ccc(N(CC(N)=O)CC(F)(F)F)cc1C(F)(F)F`, in assay [14], the AC50 is 6.58 µM (active).
Regarding `Oc1ccc(Cl)cc1Cl`, the AC50 in [8] was 7.6 µM (active).
Consider `c1cc2ccc3cccc4ccc(c1)c2c34`, for which the call in assay [3], in [4] and in assay [12] was inactive.
Regarding `CCCN(CCC)N=O`, the outcome in assay [4], in assay [11], in [5] and in assay [13] was inactive.
In the case of `CCOC(=O)C(O)(c1ccc(Cl)cc1)c1ccc(Cl)cc1`, the call in assay [13] was inactive.
In the case of `Cc1cc2c3c(c1)C(c1ccccc1)=N[C@@H](NC(=O)c1ccncc1)C(=O)N3CC2`, the call in assay [2], in assay [4] and in assay [5] was inactive.
For `CC(C)(c1ccccc1)c1ccc(O)cc1`, the call in assay [13], in [15], in assay [8] and in [9] was inactive.
Turning to `CC(C)(O)C(=O)Nc1ccc([N+](=O)[O-])c(C(F)(F)F)c1`, the concentration at half-maximal activity (AC50) in assay [8] was 12.1 µM (active). Also, the result in assay [9] was inactive.
Regarding `O=C(O)C(F)(F)C(F)(F)C(F)(F)C(F)(F)C(F)(F)C(F)(F)C(F)(F)C(F)(F)F`, the compound was called inactive in assay [3], in [11], in assay [16] and in assay [12]. For the same compound, in [5], the AC50 is 6.63 µM (active).
